Hits are enriched below; roughly 11% of the tested compounds scored in any of these assays.
L3MBTL1 block: inhibitors of human L3MBTL1. Q9Y468. AlphaScreen L3MBTL1–H3K9me1 peptide binding. Potency, µM (doses to about 57.1 µM), hits mostly inhibitors. 0.66% of 230,000 active. AID 485360; also: nearly all actives have a fitted effect of over 60% in size
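L3MBTL1 (50 nM) pre-complexed 30 min with biotinylated H3(1-15)K9me1 peptide (75 nM), then compounds added for 30 min at room temperature; AlphaScreen streptavidin donor/nickel chelate acceptor beads (10 ug/mL final) read after 30 min dark incubation.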
BAZ2B inh: inhibitors of human BAZ2B bromodomain | AlphaScreen BAZ2B-H3K14Ac peptide displacement | Q9UIF8 | Potency, µM (series often up to 114 µM), usual class: inhibitors | 4.4% of 360,000 active | AID 504333; also: nearly all actives have a fitted effect of over 60% in size
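Protein-peptide AlphaScreen: BAZ2B 50 nM, b-H3K14Ac 50 nM, 1x PBS pH 7.4 + 0.01% Tween-20. Preincubation 30 min RT; cpd 30 min RT (top 110 uM); beads 20 min RT, light-protected.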
JMJD2A Tudor inh: JMJD2A Tudor domain (human) inhibition; O75164; AID 504339; Potency, µM (series often up to 114 µM), hits mostly inhibitors; AlphaScreen JMJD2A-Tudor / H3K4me3 peptide binding; 4.4% of 390,000 active; also: nearly all actives have a fitted effect of over 50% in size
Target sequence (O75164 whole entry, looked up, the tested form may be a part): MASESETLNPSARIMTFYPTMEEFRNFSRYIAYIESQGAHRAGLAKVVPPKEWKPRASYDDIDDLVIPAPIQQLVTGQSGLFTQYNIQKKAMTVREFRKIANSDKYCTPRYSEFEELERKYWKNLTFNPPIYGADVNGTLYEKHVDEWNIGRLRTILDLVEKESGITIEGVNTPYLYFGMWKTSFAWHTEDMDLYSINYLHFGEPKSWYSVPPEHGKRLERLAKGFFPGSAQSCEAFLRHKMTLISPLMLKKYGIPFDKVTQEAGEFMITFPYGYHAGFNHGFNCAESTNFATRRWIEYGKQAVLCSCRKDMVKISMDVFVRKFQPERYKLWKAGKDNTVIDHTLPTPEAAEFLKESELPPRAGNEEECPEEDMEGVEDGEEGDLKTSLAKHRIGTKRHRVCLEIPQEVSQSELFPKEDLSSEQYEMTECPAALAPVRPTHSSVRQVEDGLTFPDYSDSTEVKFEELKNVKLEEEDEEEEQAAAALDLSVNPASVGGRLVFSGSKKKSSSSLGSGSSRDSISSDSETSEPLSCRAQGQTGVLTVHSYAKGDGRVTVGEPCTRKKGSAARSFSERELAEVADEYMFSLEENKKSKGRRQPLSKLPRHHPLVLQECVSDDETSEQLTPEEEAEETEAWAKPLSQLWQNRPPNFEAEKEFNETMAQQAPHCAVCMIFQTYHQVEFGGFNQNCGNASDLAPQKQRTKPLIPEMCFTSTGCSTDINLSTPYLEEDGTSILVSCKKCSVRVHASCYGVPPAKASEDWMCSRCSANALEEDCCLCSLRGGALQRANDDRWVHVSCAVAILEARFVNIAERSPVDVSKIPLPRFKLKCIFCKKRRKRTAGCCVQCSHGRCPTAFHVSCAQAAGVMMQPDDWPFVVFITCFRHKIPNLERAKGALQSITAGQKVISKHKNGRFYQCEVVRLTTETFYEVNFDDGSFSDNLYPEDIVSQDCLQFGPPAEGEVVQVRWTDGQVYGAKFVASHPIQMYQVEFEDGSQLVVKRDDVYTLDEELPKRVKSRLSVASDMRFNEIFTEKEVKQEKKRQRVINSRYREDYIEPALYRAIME
HP1b chromo inh: blocks HP1-beta chromodomain binding to methylated histone tails; P83916; AlphaScreen HP1-beta / biotin-H3K9me3 peptide binding; Potency, µM (titrated, usually from 114 µM), most hits filed as inhibitors; 0.56% of 390,000 active; AID 540317; also: nearly all actives have a fitted effect of over 70% in size
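AlphaScreen: HP1-beta (50 nM) preformed 30 min with biotin-H3(1-18)K9me3 peptide (50 nM) in PBS pH 7.4, 0.01% Tween-20. Compound added for 30 min at RT, then streptavidin donor/nickel chelate acceptor beads (10 ug/mL) for 30 min.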
PI5P4K alpha inh: inhibitors of human PI5P4K alpha. PI5P4Kalpha enzyme, ADP-Glo luminescence, 60 min; active compounds read low. max response, %. AID 652105. 1.2% of 330,000 active. P48426; active = max response of -50% or lower; inconclusive = between -30% and -50%; inactive = -30% or higher; also: value at the top dose of about 77 µM
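ADP-Glo luminescence end-point read after a 60 min room-temperature kinase reaction of PI5P4Kalpha plus substrate, initiated with ATP at 5 microM final. Buffer: 0.038 M HEPES pH 7.4, EGTA, 0.1% CHAPS, 5% DMSO.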
G9a block: blocks human histone lysine methyltransferase G9a. Q96KQ7. G9a H3K9 monomethylation, AlphaScreen, 2 h. AID 504332. Potency, µM (doses to about 102 µM), actives largely listed as inhibitors. 8.8% of 350,000 active; also: nearly all actives have a fitted effect of over 75% in size
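Methyltransferase reactions run at room temperature for 2 h (20 nM enzyme, 500 nM biotin-H3K9 peptide, 20 uM SAM) after a 15 min compound preincubation; product detected by AlphaScreen beads and anti-H3K9me1 antibody.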
Hits are given with their value; . = inactive; ? = inconclusive; / = not tested or not shown; ! = repeats disagree; [ ] = another dose, or the depositor's remark. Unless noted, calls follow the shape of the dose curve; as a rule, active = well fitted inhibition curve with a large enough effect; inconclusive = small, poorly fitted or top-dose-only effect; inactive = no such curve, though single readings can be large or run the other way.

SMILES	L3MBTL1 block	BAZ2B inh	JMJD2A Tudor inh	HP1b chromo inh	PI5P4K alpha inh	G9a block
CCCN(CCC)C(=O)Cn1c(=O)n(-c2ccc(C)c(C)c2)c(=O)c2c3c(sc21)CCCCC3	/	.	.	.	/	.
O=C1C2C3CCCC3=C3CCCC3C2C(=O)N1c1ccccc1 (centres undefined)	.	.	.	.	.	20µM
O=C(C1=NN[C@@H]2C(=O)N(c3cccc(F)c3)C(=O)[C@H]12)c1cnccn1	.	45µM	18µM	.	.	20µM
Cc1ccc(NC(=O)Cn2cc(C(=O)c3ccco3)c3ccccc32)cc1	/	.	.	.	/	?
Cc1noc(C)c1S(=O)(=O)N(CC(=O)Nc1ccc(F)cc1F)c1ccc(C(C)C)cc1	/	/	.	.	/	.
O=C(/C=C/c1ccco1)NC(=S)Nc1ccccc1N1CCOCC1	.	?	?	.	/	?
Cc1ccc(NC(=S)N(N)CCO)cc1	.	79µM	?	.	.	45µM
CC(=O)NC(CC(=O)NC1CCCCC1)c1ccccc1 (centres undefined)	.	.	.	.	.	10µM
COc1ccc(NC(=S)NC(=O)c2ccc3c(c2)OCCO3)cc1	.	/	?	?	.	/
CCOC(=O)C1(C)Oc2ccccc2C(C(=O)OC)=C1C(=O)OC (centres undefined)	.	/	.	.	?	28µM
CCOc1cc(C(=O)N2CCc3c([nH]c4ccccc34)C2c2ccccc2)cc(OCC)c1OCC (centres undefined)	/	?	?	.	/	.
COc1ccc(NC(=O)c2noc3c2CSc2ccccc2-3)cc1Cl	/	.	.	.	/	.
COc1cccc(C(=O)Nc2cc(Cl)c(O)c(Cl)c2)c1	.	.	.	.	?	45µM
COc1ccc(/C=N/NC(=O)c2ccccc2)cc1CN1CCN(c2ccc(F)cc2)CC1	.	.	.	.	.	.[12.7 µM]
Cn1nc(-c2ccccc2)c(C(=O)Nc2ccc(Cl)cc2)c1Cl	.	.	.	.	.	.
CN(C(=O)CSc1nncn2c1cc1occc12)c1ccccc1	/	.	.	.	/	.
CCOC(=O)c1c(NC(=O)Nc2ccccc2)sc(C)c1C	.	.	.	.	.	40µM
O=C(Nc1nnc(-c2ccco2)o1)c1ccc(Cl)s1	/	?	.	.	.	79µM
Cc1sc(NC(=O)c2ccco2)c(C(c2ccc(F)cc2)N2CCN(C)CC2)c1C (centres undefined)	.	50.1µM	56.2µM	?	.	44.7µM
CC1CN(c2ccc(NC(=S)Nc3ccc(N4CC(C)OC(C)C4)cc3)cc2)CC(C)O1 (centres undefined)	/	.	.	.	.	45µM
CCC(C(=O)Nc1cc(-c2nc3cccnc3s2)ccc1C)c1ccccc1 (centres undefined)	/	?	.	.	/	?
COc1ccc(CC(=O)Nc2ccc3nc(C)sc3c2)cc1OC	.	.	.	.	.	20µM
CC(CN(C)C)CN1c2ccccc2Sc2ccc(C(F)(F)F)cc21 (centres undefined)	/	/	/	/	/	.[12.7 µM]
CCCCN(C)C(=O)C1CCN(Cc2cccnc2)CC1	.	79.4µM	28.2µM	?	.	14.1µM
Cc1ccc(/C=N/n2c(-c3cccnc3)n[nH]c2=S)s1	.	.	4.5µM	.	.	0.79µM
SMILES	L3MBTL1 block	BAZ2B inh	JMJD2A Tudor inh	HP1b chromo inh	PI5P4K alpha inh	G9a block
O=C1/C(=C/c2ccco2)Cc2ccccc21	.	?	.	.	.	?
CCCCc1ccc(NC(=S)Nc2ccc(Nc3ccc(OC)cc3)cc2)cc1	?	14.1µM	28.2µM	?	.	12.6µM
Clc1cccc(OCCN2CCNCC2)c1	.	.	17.8µM	?	.	14.1µM
Cc1c(NC(=O)c2cccnc2C(=O)O)cccc1C(=O)O	.	35.5µM	2.51µM	?	.	8.91µM
COc1ccccc1N1CCN(CCCCCCOc2ccc(F)cc2)CC1	.	.	.	.	.	50µM
CCn1cc(C2Nc3ccccc3C(=O)N2O)c(C)n1 (centres undefined)	.	.	.	.	.	17.8µM
CCN(CC(=O)NCc1ccc(F)cc1)Cc1cc(=O)n2ccsc2n1	.	.	.	.	.	44.7µM
CCN(CC)C(=O)CC(c1ccc(N(C)C)cc1)c1c(O)cc(OC)cc1OC (centres undefined)	/	?	50.1µM	.	.	?
COc1ccccc1CNc1ccc2c(c1)CCC2	.[2.29 µM]	.	?	.	.	.[0.501 µM]
CCN(CC)c1nc2ccccc2nc1C(=O)Nc1cc(OC)c(OC)c(OC)c1	/	?	?	.	/	.
O=C(O)CNC(=O)c1ccccc1I	/	/	/	/	/	.
Fc1ccc(CNc2nc3c(-c4ccc(F)cc4)nnn3c3ccccc23)cc1	/	.	.	.	/	.
CCC(Sc1nc2nccnc2c(=O)n1Cc1ccc(Cl)cc1)C(=O)NC1CCCCC1 (centres undefined)	/	.	.	.	/	.
CC(C)(C)Cc1nnc(NC(=O)Cc2ccc([N+](=O)[O-])cc2)s1	.	.	?	?	.	10µM
O=C(NCc1ccncc1)c1cc2ccccc2nc1Cl	.	.	.	.	.	44.7µM
O=C1c2oc3ccccc3c(=O)c2C(c2cccc(O)c2)N1CCCN1CCOCC1 (centres undefined)	.	.	.	.	.	89µM
COc1ccc(OC)c(NC(=O)Cn2c(=O)n(-c3cccc(C)c3)c(=O)c3c2c2cc(C)ccc2n3C)c1	/	.	.	.	/	.
Cc1ccc(C(=O)c2oc3ccccc3c2NC(=O)c2cc(=O)c3ccccc3o2)cc1	/	.	.	.	/	.
O=Cc1cc2cc3c(cc2nc1Cl)OCCO3	.	.	.	.	.	.
CSc1ncc(C(=O)NCc2cccc(Br)c2)c(-c2ccccc2)n1	/	.	.	.	/	.
C=CCn1c(SCC(=O)N(CC)C2CCS(=O)(=O)C2)nc2ccccc2c1=O (centres undefined)	/	.	.	.	.	.[12.7 µM]
O=C(Nc1ccc(F)cc1)C(c1ccccc1)N1CCN(CC(=O)N2CCCC2)CC1 (centres undefined)	.	.	.	.	.	?
COc1cccc(CNC(=O)CCc2nnc3n(CC(C)C)c(=O)c4ccccc4n23)c1	/	.	.	.	/	.
COC(=O)/C=C/c1c(C)nc(NCc2ccccc2)nc1Cl	/	?	.	.	.	50µM
CCOC(=O)c1cccc(NC(=O)c2ccc3c(c2)nnn3C2CCCC2)c1	/	.	.	.	/	.
CN1CCN(/N=C/c2ccc(OCc3ccccc3)cc2)CC1	.	?	?	.	.	/

Screens: PubChem, National Center for Advancing Translational Sciences (NCATS)
